Here are results for 27 compounds from PubChem BioAssay (Tox21).

Active and inactive are the calls of the source. Unless noted, calls follow the shape of the dose curve; as a rule, active = well fitted curve in the direction sought with a large enough effect in the repeat runs; inconclusive = weak or mixed curves; inactive = no such curve, though single readings can be large; an effect the other way counts as inactive or inconclusive.

Assay [1] addresses Estrogen receptor (Homo sapiens) (UniProt P03372). As to the kind of experiment: qHTS assay to identify small molecule antagonists of the estrogen receptor alpha (ER-alpha) signaling pathway (AID 743069; active = well fitted curve in the direction sought with a large enough effect in the signal ratio in the repeat runs, not every such curve was filed as active; inconclusive = weak or mixed curves, or effect the other way; inactive = no such curve, though single readings can be large or run the other way; the % refers to the signal ratio; also: potency is read from the fitted curve at half-maximal effect). The conditions noted are these: HEK293 ER-alpha-UAS-bla, beta-lactamase ratio, antagonist mode; series mostly up to 69.4 µM. A digest of the protocol:
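Estradiol-stimulated ER-alpha-UAS-bla HEK293 cells, 18 hr compound exposure at 37C. LiveBLAzer B/G substrate, 2 hr RT, fluorescence read.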
A general note: qHTS replaces the single test concentration by a dilution series.

Assay [2] in a line: qHTS assay to identify small molecule antagonists of the estrogen receptor alpha (ER-alpha) signaling pathway - cell viability counter screen (AID 743074; calls by dose curve;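 also: HEK293 cells carrying ER-alpha-UAS-bla reporter stimulated with 17beta-estradiol; nearly all actives have a fitted effect of over 45% in size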; also: potency is read from the fitted curve at half-maximal effect). The conditions noted are these: ERalpha-bla HEK293 viability, CellTiter-Glo luminescence, 18 h; series mostly up to 69.4 µM.
Assay [3] addresses Estrogen receptor (Homo sapiens) (UniProt P03372). As to the kind of experiment: qHTS assay to identify small molecule agonists of the estrogen receptor alpha (ER-alpha) signaling pathway (AID 743075; calls by dose curve;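 also: HEK293 GripTite cells with ER-alpha and UAS-driven beta-lactamase reporter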; also: potency is read from the fitted curve at half-maximal effect). The conditions noted are these: HEK293 ER-alpha-UAS-bla, beta-lactamase FRET ratio, 18 h; series mostly up to 70.1 µM.
Assay [4] shares this target. As to the kind of experiment: qHTS assay to identify small molecule agonists of the estrogen receptor alpha (ER-alpha) signaling pathway using the BG1 cell line (AID 743079). Also: nearly all actives have a fitted effect of over 20% in size. Also: potency is read from the fitted curve at half-maximal effect. The conditions noted are these: BG1Luc4E2 cells, ERE-luciferase agonist, 22 h; activation: at 70.3 µM (top of the series).
Assay [5] is described as follows: qHTS assay to identify small molecule antagonists of the estrogen receptor alpha (ER-alpha) signaling pathway using the BG1 cell line (AID 743080; calls by dose curve;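 also: BG1 cells stimulated with 17beta-estradiol alongside compound; nearly all actives have a fitted effect of over 25% in size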). Particulars: BG1Luc4E2 ERE-luciferase antagonist mode, luminescence; series mostly up to 70.3 µM. In a few lines: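 BG1-Luc-4E2 cells (endogenous full-length ER-alpha, stable 4×ERE-luciferase) were starved 5 days in phenol-red-free medium with 10% charcoal-stripped FBS, plated 24 h, then given compound plus 17beta-estradiol for 21.5 h at 37 C; ONE-Glo luminescence read after 30 min.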

A short description of assay [6]: qHTS assay to identify small molecule antagonists of the estrogen receptor alpha (ER-alpha) signaling pathway using the BG1 cell line - cell viability counter screen (AID 743081).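 Also: compound given together with 17beta-estradiol as the ER stimulus; nearly all actives have a fitted effect of over 45% in size.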 Particulars: BG1Luc4E2 viability, CellTiter-Fluor, 22 h; series mostly up to 70.3 µM.
Another assay has as its target Aromatase (Homo sapiens) (UniProt P11511). In words: qHTS assay to identify aromatase inhibitors (AID 743083). Also: nearly all actives have a fitted effect of over 55% in size. Also: potency is read from the fitted curve at half-maximal effect. The conditions noted are these: MCF-7 aro ERE, testosterone-driven ERE luciferase, 24 h; series mostly up to 70.3 µM.
Assay [7] has as its system thyroid hormone receptor (rat, GH3 cells). In words: qHTS assay to identify small molecule agonists of the thyroid receptor (TR) signaling pathway (AID 743066; calls by dose curve; also: potency is read from the fitted curve at half-maximal effect). The conditions noted are these: GH3.TRE-Luc cells, TR agonist luciferase, 24 h; series mostly up to 83.9 µM.

Chain of Aromatase (Homo sapiens) (P11511 whole entry, looked up): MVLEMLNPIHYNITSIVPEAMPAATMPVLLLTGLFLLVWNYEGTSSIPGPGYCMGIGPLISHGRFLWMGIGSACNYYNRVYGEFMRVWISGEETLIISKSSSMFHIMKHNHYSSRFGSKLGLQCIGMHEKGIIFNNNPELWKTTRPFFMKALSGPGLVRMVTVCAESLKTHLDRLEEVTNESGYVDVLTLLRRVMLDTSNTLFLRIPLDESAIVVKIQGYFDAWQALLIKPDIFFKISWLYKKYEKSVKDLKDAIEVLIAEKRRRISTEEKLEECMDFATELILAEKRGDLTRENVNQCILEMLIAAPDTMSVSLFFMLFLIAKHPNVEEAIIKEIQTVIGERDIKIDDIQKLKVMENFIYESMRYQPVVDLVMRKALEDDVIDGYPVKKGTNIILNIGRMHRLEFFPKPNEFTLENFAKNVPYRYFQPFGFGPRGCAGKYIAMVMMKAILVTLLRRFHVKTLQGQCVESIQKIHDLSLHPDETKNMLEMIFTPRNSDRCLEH
Chain of Estrogen receptor (Homo sapiens) (P03372 whole entry, looked up): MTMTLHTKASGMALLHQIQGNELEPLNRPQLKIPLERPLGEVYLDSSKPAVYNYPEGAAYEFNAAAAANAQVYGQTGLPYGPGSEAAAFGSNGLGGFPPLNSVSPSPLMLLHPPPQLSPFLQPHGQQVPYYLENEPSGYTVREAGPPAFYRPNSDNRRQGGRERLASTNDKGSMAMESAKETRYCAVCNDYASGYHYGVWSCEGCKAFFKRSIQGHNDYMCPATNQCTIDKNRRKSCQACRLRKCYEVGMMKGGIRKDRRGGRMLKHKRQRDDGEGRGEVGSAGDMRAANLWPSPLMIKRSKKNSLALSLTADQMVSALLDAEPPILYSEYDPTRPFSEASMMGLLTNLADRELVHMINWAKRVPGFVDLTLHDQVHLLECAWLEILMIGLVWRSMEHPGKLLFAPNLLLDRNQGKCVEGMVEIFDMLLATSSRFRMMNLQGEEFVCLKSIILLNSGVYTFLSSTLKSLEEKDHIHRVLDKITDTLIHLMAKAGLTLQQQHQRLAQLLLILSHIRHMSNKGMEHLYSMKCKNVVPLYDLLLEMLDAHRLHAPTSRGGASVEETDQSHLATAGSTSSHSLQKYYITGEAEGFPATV

With `C#C[C@]1(O)CC[C@H]2[C@@H]3CCC4=CCCC[C@@H]4[C@H]3C(=C)C[C@@]21CC`, the Potency entry (in assay [1]; in assay [2]; in assay [5]; in assay [6]; in the assay with Aromatase (Homo sapiens)) was “inactive” each time. The Potency in assay [3] is 2.39 µM [inconclusive] (active); in assay [4], 1.88 µM (active).
As to `Nc1c(Br)cc(Br)cc1CNC1CCC(O)CC1` (stereo not drawn), the Potency entry in assay [1], in assay [2], in assay [3], in assay [4], in assay [5] and in assay [6] was “inactive” throughout. Besides, the Potency result with Aromatase (Homo sapiens) is “inactive”.
Regarding `O=C(COc1ccc(Cl)cc1)OCCNC12CC3CC(CC(C3)C1)C2`, the Potency entry in assay [1], in assay [2], in assay [3], in assay [4], in assay [5] and in assay [6] was “inactive” in each case. The Potency entry with Aromatase (Homo sapiens) was “inactive”.
Consider `CCCCC/C=C\C/C=C\C/C=C\CCCCC(=O)O`, for which the Potency result (in assay [7]; in assay [2]; in assay [6]; in the assay with Aromatase (Homo sapiens)) was “inactive” throughout.
Turning to `Cc1cc(-n2c(=O)[nH]c(=O)n(C)c2=O)ccc1Oc1ccc(S(=O)(=O)C(F)(F)F)cc1`, in assay [7], the Potency is 9.44 µM (active). The Potency result (in assay [3]; in assay [6]; in the assay with Aromatase (Homo sapiens)) was “inactive” throughout.
For `CC1(C)S[C@@H]2[C@H](NC(=O)C(C(=O)O)c3ccsc3)C(=O)N2[C@H]1C(=O)O` (stereo partly drawn), the Potency entry in assay [1], in assay [2], in assay [3], in assay [4], in assay [5] and in assay [6] was “inactive” throughout. Also, the Potency result in the assay with Aromatase (Homo sapiens) was “inactive”.
As for `COc1ccc(CCNCC(O)COc2cccc(C)c2)cc1OC` (stereo not drawn), the Potency entry in assay [7], in assay [1], in assay [2], in assay [3], in assay [4] and in assay [5] was “inactive” in each case. Also, the Potency result (in assay [6]; in the assay with Aromatase (Homo sapiens)) was “inactive” each time.
On to `COC(F)(F)C(Cl)Cl`, for which the Potency result in assay [1], in assay [2], in assay [3], in assay [4], in assay [5] and in assay [6] was “inactive” throughout. Besides, in the assay with Aromatase (Homo sapiens), the Potency result is “inactive”.
As for `CCCCCCCCCCCCCCCC(=O)OCC(COC(=O)CCCCCCCCCCCCCCC)OC(=O)CCCCCCCCCCCCCCC`, the Potency result (in assay [7]; in assay [1]; in assay [2]; in assay [3]; in assay [6]; with Aromatase (Homo sapiens)) was “inactive” in each case.
`Clc1ccc(COC(Cn2ccnc2)c2ccc(Cl)cc2Cl)c(Cl)c1` (stereo not drawn): the Potency result in assay [1], in assay [2], in assay [3], in assay [4], in assay [5] and in assay [6] was “inactive” throughout.
Regarding `CNC(C)CCC=C(C)C` (stereo not drawn), the Potency result (in assay [7]; in assay [6]; with Aromatase (Homo sapiens)) was “inactive” each time.
Turning to `CN(CC(=O)N1CCOCC1)Cc1c(Cl)cccc1NC(=O)c1ccccc1`, the Potency result in assay [2], in assay [3], in assay [4], in assay [5] and in assay [6] was “inactive” in each case.
For the compound `NC[C@@H]1O[C@H](O[C@H]2[C@@H](O)[C@H](O[C@@H]3[C@@H](O)[C@H](N)C[C@H](N)[C@H]3O[C@H]3O[C@H](CN)[C@@H](O)[C@H](O)[C@H]3N)O[C@@H]2CO)[C@H](N)[C@@H](O)[C@@H]1O`, the Potency result (in assay [1]; in assay [2]; in assay [3]; in assay [4]; in assay [6]; with Aromatase (Homo sapiens)) was “inactive” throughout.
As to `COC(=O)CCC(=O)CN`, the Potency result (in assay [1]; in assay [2]; in assay [3]; in assay [4]; in assay [6]; with Aromatase (Homo sapiens)) was “inactive” throughout.
Take `CC(C)CN(C[C@@H](O)[C@H](Cc1ccccc1)NC(=O)O[C@@H]1CCOC1)S(=O)(=O)c1ccc(N)cc1`: the Potency entry (in assay [1]; in assay [2]; in assay [3]; in assay [6]; with Aromatase (Homo sapiens)) was “inactive” throughout.
On to `CC1(C)S[C@@H]2[C@H](NC(=O)C(N)c3ccccc3)C(=O)N2[C@H]1C(=O)OC1OC(=O)c2ccccc21` (stereo partly drawn), for which the Potency entry (in assay [2]; in assay [6]; with Aromatase (Homo sapiens)) was “inactive” throughout.
For `CCCCC(F)(F)[C@@]1(O)CC[C@H]2[C@@H](CC(=O)[C@@H]2CCCCCCC(=O)O)O1`, the Potency result in assay [2], in assay [4], in assay [5] and in assay [6] was “inactive” each time.
Regarding `CCOC(=O)CCC(=O)O[C@H]1[C@H](O[C@@H]2[C@@H](C)[C@H](O[C@H]3C[C@@](C)(OC)[C@@H](O)[C@H](C)O3)[C@@H](C)C(=O)O[C@H](CC)[C@@](C)(O)[C@H](O)[C@@H](C)C(=O)[C@H](C)C[C@@]2(C)O)O[C@H](C)C[C@@H]1N(C)C`, the Potency result (in assay [1]; in assay [2]; in assay [3]; in assay [4]; in assay [5]; with Aromatase (Homo sapiens)) was “inactive” each time.
With `CC(C)(C)C(=O)OCOC(=O)[C@@H]1N2C(=O)[C@@H](N=CN3CCCCCC3)[C@H]2SC1(C)C`, the Potency result (in assay [1]; in assay [2]; in assay [3]; in assay [4]; in assay [5]; with Aromatase (Homo sapiens)) was “inactive” throughout.
Turning to `CO[C@H]1C[C@H](O[C@H]2[C@H](C)[C@@H](O[C@@H]3O[C@H](C)C[C@H](N(C)C)[C@H]3OC(C)=O)[C@@H](C)C[C@]3(CO3)C(=O)[C@H](C)[C@@H](OC(C)=O)[C@@H](C)[C@@H](C)OC(=O)[C@@H]2C)O[C@@H](C)[C@@H]1OC(C)=O`, the Potency entry (in assay [2]; in assay [6]; in the assay with Aromatase (Homo sapiens)) was “inactive” throughout.
As for `N[C@@H](C(=O)N[C@@H]1C(=O)N2C(C(=O)O)=C(CSc3cn[nH]n3)CS[C@H]12)c1ccc(O)cc1`, the Potency result (in assay [2]; in assay [6]; with Aromatase (Homo sapiens)) was “inactive” in each case.
Turning to `CC[C@@]1(O)C[C@H](O[C@H]2C[C@H](N(C)C)[C@H](O[C@H]3C[C@H](O)[C@H](O[C@H]4CCC(=O)[C@H](C)O4)[C@H](C)O3)[C@H](C)O2)c2c(cc3c(c2O)C(=O)c2c(O)cccc2C3=O)[C@H]1C(=O)OC`, the Potency in assay [1] was 6.01 µM [inconclusive] (active); in assay [4] it was 2.98 µM (active); with Aromatase (Homo sapiens), 2.66 µM (active). In addition, the Potency result in assay [2] is “inactive”.
Consider `CCOC(=O)CN[C@@H](C(=O)N1CC[C@H]1C(=O)NCc1ccc(/C(N)=N/O)cc1)C1CCCCC1`, for which the Potency result (in assay [2]; in assay [3]; in assay [4]; in assay [5]; in assay [6]; in the assay with Aromatase (Homo sapiens)) was “inactive” each time.
As for `Cc1ccccc1OCC(O)CNCCOc1ccc(C(N)=O)cc1` (stereo not drawn), the Potency result (in assay [2]; in assay [6]; with Aromatase (Homo sapiens)) was “inactive” throughout.
In the case of `CC[C@H](C)[C@H]1O[C@]2(CC[C@@H]1C)C[C@@H]1C[C@@H](C/C=C(\C)[C@@H](O[C@H]3C[C@H](OC)[C@@H](O[C@H]4C[C@H](OC)[C@@H](O)[C@H](C)O4)[C@H](C)O3)[C@@H](C)/C=C/C=C3\CO[C@@H]4[C@H](O)C(C)=C[C@@H](C(=O)O1)[C@]34O)O2`, the Potency in assay [1] is 7.56 µM [inconclusive] (active); in assay [2] it was 19 µM (active). The Potency result with Aromatase (Homo sapiens) was “inactive”.
For `CCN(CC)Cc1cc(Nc2ccnc3cc(Cl)ccc23)ccc1O`, the Potency result (in assay [2]; with Aromatase (Homo sapiens)) was “inactive” in each case.
Consider `CCCCC(=O)N(Cc1ccc(-c2ccccc2-c2nn[nH]n2)cc1)[C@@H](C(=O)O)C(C)C`, for which the Potency result in assay [1], in assay [2], in assay [3], in assay [4], in assay [5] and in assay [6] was “inactive” in each case. Also, in the assay with Aromatase (Homo sapiens), the Potency result is “inactive”.
